SNCA expr inh – inhibitors of alpha-synuclein (SNCA) gene expression. Potency, µM (highest dose often 57.2 µM), without a hit: top-dose activity change, negative = inhibition, hits mostly inhibitors. HEK-293 SNCA-luciferase knock-in, luminescence, 24 h. 140,000 compounds, 0.17% hits;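 note: plate controls were DMSO cells for no effect and cell-free wells for full effect; nearly all actives have a fitted effect of over 45% in size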
Luciferase inh – blocks purified firefly luciferase enzyme activity. purified P. pyralis luciferase, luminescence, biochemical. Potency, µM (titrated, usually from 115 µM), usual class: inhibitors. 76,000 compounds, 2.5% hits. AID 1347043; note: nearly all actives have a fitted effect of over 65% in size
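Purified 10nM P. pyralis luciferase with 10uM D-luciferin and 10uM ATP in 50mM Tris acetate pH 7.5, 10mM Mg acetate, 0.01% Tween-20, 0.05% BSA. qHTS titration; luminescence read by CCD imager.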
HEK cytotox – cytotoxic compounds in HEK 293 cells. HEK 293 viability, ATP luminescence (CellTiter-Glo), 48-72 h. 94,000 compounds, 6.6% hits. Potency, µM (titrated, usually from 115 µM), for inactives: at the top dose activity change, negative = cytotoxicity, most hits filed as inhibitors; note: nearly all actives have a fitted effect of over 60% in size
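CellTiter-Glo luminescence (cellular ATP) was read after 48 or 72 hr of compound exposure at 37 degree Celsius. Cells were HEK 293 plated at 250 cells/well.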
HEK293 viab – counter-screen for SNCA expression inhibitors: cell viability; HEK-293-SNCA-luc viability, GF-AFC fluorescence, 24 h; Potency, µM (top dose mostly 57.1 µM), inactives show at the top dose activity change, negative = cytotoxicity, hits mostly cytotoxic; 150,000 compounds, 0.12% hits; AID 1671193;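 note: 0% = DMSO-treated cells and -100% = medium-only wells without cells; nearly all actives have a fitted effect of over 30% in size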
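HEK-293-SNCA-luc cells (1500/well) plated 24 h, then exposed 24 h to a dilution series; GF-AFC added 30 min at 37C, fluorescence 405/540 nm; normalised to medium-only and DMSO wells, Hill fit.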
NIH3T3 tox – cytotoxic compounds in NIH 3T3 cells | 94,000 compounds, 4.3% hits | NIH 3T3 viability, CellTiter-Glo ATP luminescence, 48-72 h | Potency, µM (top dose mostly 96.7 µM), without a hit: at the highest dose activity change, negative = cytotoxicity, usual class: inhibitors; note: nearly all actives have a fitted effect of over 55% in size
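Viability of NIH 3T3 cells after 48 or 72 hr compound treatment at 37 °C was assessed by CellTiter-Glo, with luminescence imaged following a 10 min room-temperature step.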
NPR1 antag – human Npr1 receptor antagonism; P16066; HEK293 hNpr1 GloSensor cGMP, ANP-stimulated luminescence; Potency, µM (titrated, usually from 46.3 µM), for inactives: top-dose activity change, negative = inhibition, actives largely listed as inhibitors; 76,000 compounds, 1.6% hits; calls by dose curve; note: nearly all actives have a fitted effect of over 60% in size
Target sequence (P16066 whole entry, looked up): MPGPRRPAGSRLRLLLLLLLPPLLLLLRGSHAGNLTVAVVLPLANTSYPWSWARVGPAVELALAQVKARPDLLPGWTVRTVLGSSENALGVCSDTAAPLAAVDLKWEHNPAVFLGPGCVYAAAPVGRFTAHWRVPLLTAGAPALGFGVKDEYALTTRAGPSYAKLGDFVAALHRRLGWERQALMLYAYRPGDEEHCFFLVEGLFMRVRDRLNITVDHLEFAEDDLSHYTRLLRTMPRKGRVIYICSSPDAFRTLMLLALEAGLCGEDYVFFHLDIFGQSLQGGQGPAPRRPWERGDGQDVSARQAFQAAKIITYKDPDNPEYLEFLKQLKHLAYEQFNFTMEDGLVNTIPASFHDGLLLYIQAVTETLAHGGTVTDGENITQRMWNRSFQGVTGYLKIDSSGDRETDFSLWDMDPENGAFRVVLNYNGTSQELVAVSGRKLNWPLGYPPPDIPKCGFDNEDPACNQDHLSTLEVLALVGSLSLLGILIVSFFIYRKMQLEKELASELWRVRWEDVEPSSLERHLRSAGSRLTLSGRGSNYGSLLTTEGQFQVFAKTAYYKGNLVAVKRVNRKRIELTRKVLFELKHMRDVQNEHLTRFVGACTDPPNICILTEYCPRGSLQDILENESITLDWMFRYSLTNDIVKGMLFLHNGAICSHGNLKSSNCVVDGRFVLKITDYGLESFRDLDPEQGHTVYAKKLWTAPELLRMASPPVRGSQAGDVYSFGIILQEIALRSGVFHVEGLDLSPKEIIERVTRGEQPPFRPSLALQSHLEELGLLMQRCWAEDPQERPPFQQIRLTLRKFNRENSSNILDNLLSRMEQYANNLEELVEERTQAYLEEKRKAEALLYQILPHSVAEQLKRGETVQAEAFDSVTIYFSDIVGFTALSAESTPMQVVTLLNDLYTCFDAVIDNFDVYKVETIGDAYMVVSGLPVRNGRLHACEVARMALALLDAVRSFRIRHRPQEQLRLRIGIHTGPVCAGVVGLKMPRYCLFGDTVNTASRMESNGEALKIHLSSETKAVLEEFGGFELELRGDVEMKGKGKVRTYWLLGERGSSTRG
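Compound pre-incubated 30 min at room temperature on GloSensor-loaded HEK293 cells stably carrying hNpr1 and the pGS-40F cGMP biosensor. Stimulation uses hNppA at 0.1 nM final; luminescence is taken at baseline and 20 min post-agonist.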
* = called active by the depositor; [ ] = another dose, or the depositor's remark. Rows were chosen to be rich in hits. Some 7.4% of all compounds tested hit in one or more screens of this group. Unless noted, calls come from the whole dose curve; as a rule, active = well fitted curve in the direction sought with a large enough effect; inconclusive = small, poorly fitted or top-dose-only effect, or another doubt; inactive = no such curve, though single readings can be large; an effect the other way counts as inactive or inconclusive. Unless noted, % is set by controls: 0 for no effect and ±100 for the full control effect; potency is the fitted concentration of half-maximal effect.

Cc1cc(Cl)ccc1-c1ccccc1C=O was read as SNCA expr inh -22.3%[87.6 µM], HEK cytotox inconclusive, HEK293 viab 0.0%[87.6 µM] and NIH3T3 tox 112µM*.
COc1ccc(CN2CCN(c3ncnc4c3CCC4)CC2CCO)c(C)c1C (stereo unspecified) was read as SNCA expr inh -9.4%, Luciferase inh inactive, HEK cytotox 10µM*, HEK293 viab -9.1%, NIH3T3 tox inconclusive and NPR1 antag -25.0%.
COc1cccc(NC(=O)Nc2cccc(-c3ccc(N4CCOCC4)nn3)c2)c1 was read as SNCA expr inh -54.8%, Luciferase inh 1µM*, HEK cytotox inconclusive, HEK293 viab inconclusive, NIH3T3 tox inconclusive and NPR1 antag inconclusive.
O=C(NC1CCN(c2cc(-c3cccs3)[nH]n2)CC1)c1cccc(Cl)c1 was read as SNCA expr inh -26.3%, Luciferase inh inactive, HEK cytotox 44.7µM*, HEK293 viab -23.2%, NIH3T3 tox inconclusive and NPR1 antag 0.0%.
For Cn1cccc1C(=O)N1CCC(c2nc(-c3cccn3C)no2)CC1 the results were SNCA expr inh 22.3%, HEK cytotox inconclusive, HEK293 viab 3.3% and NIH3T3 tox inconclusive.
`Fc1ccc(CNc2cc3c(cn2)CN(Cc2ccncc2)CCN3)cc1` gave SNCA expr inh inconclusive, Luciferase inh inactive, HEK cytotox -51.5%[172 µM], HEK293 viab -18.1%[87.6 µM], NIH3T3 tox -43.2%[138 µM] and NPR1 antag 2.3%[70.6 µM].
Screening O=C(Nc1ccc2c(N3CCCCC3)ncnc2c1)c1ccc(F)cc1 returned SNCA expr inh -28.8%, Luciferase inh inconclusive, HEK cytotox inconclusive, HEK293 viab -19.4%, NIH3T3 tox 28.2µM* and NPR1 antag -18.9%.
Screening O=C(Nc1cc(F)ccc1Cl)c1cc2n(n1)CC(c1ccc3c(c1)OCO3)OC2 (stereo unspecified) returned SNCA expr inh 17.7%, Luciferase inh inconclusive, HEK cytotox inconclusive, HEK293 viab 8.8%, NIH3T3 tox -19.7% and NPR1 antag 1.5%.
For CC(=O)N1CCN(C(=O)c2cn3cc(-c4ccc(C(F)(F)F)cc4)sc3n2)CC1 the results were SNCA expr inh 6.0%, HEK cytotox inconclusive, HEK293 viab 4.6% and NIH3T3 tox inconclusive.
O=C(NCC1CCCCCC1)C1CCCN(Cc2cccc(-c3ccc(F)cc3F)c2)C1 (stereo unspecified) was read as SNCA expr inh -13.6%, HEK cytotox inconclusive, HEK293 viab -7.7% and NIH3T3 tox inconclusive.
`CCC(C)NC(=O)c1cc(-c2ccccc2OC)nc2c1cnn2C` (stereo unspecified) gave HEK cytotox -14.6% and NIH3T3 tox -26.3%.
O=C(CCc1nc2ccccc2[nH]1)N1CCCC(Cc2noc(-c3ccccc3)n2)C1 (stereo unspecified) was read as SNCA expr inh 11.9%, Luciferase inh inactive, HEK cytotox 22.4µM*, HEK293 viab -29.9%, NIH3T3 tox inconclusive and NPR1 antag inconclusive.
For OC[C@@H]1CN(CC2CC2)C[C@H]1c1nc(-c2ccncc2)no1 the results were SNCA expr inh 71.2%, Luciferase inh 35.5µM*, HEK cytotox -2.6%, HEK293 viab -4.3%, NIH3T3 tox -11.1% and NPR1 antag 0.2%.
`COc1ccccc1-c1ccc(CN2CCCCC2C(=O)NC(C)C)cc1` (stereo unspecified) gave HEK cytotox 79.4µM* and NIH3T3 tox inconclusive.
`COc1ccc2[nH]c(C[C@@H]3C[C@@H](C(C)C)[C@H](CNC(=O)C4CCC4)C=C3C)nc2n1` gave SNCA expr inh -20.9%[87.6 µM], Luciferase inh inactive, HEK cytotox 44.7µM*, HEK293 viab inconclusive, NIH3T3 tox 63.1µM* and NPR1 antag inconclusive.
`Cc1noc(C)c1[S+](=O)([O-])N1CCC(C(=O)C2CCC(N3Cc4cccn4C3=O)CC2)CC1` (stereo unspecified) gave SNCA expr inh -12.7%, HEK cytotox 0.7%, HEK293 viab 8.8% and NIH3T3 tox -13.5%.
For COc1ccc(-c2noc(-c3cccnc3N3CCN(c4ccc(OC)cc4)CC3)n2)cc1 the results were SNCA expr inh 18.0% and HEK293 viab 17.0%.
Screening O=C(NC1C[C@H]2CC[C@@H](C1)N2C(=O)C1CCCCC1)c1ccc(F)cc1 (stereo partly specified) returned SNCA expr inh 6.4%, HEK cytotox 3.1%, HEK293 viab inconclusive and NIH3T3 tox -34.0%.
`CC1(C(=O)NCc2ccc(F)cc2)COCc2cnc(Nc3ccccc3)nc21` (stereo unspecified) gave SNCA expr inh -22.8%[87.6 µM], Luciferase inh inactive, HEK cytotox 79.4µM*, HEK293 viab -17.5%[87.6 µM], NIH3T3 tox inconclusive and NPR1 antag inconclusive.
O=C(NCc1cccc(Cl)c1)C1CCCN(Cc2cccc(-c3ccsc3)c2)C1 (stereo unspecified) was read as HEK cytotox 31.6µM* and NIH3T3 tox 39.8µM*.
`CCn1nc(-c2cccc(-c3ccnn3C)c2)nc1N(C)C` gave SNCA expr inh 4.9%, Luciferase inh inactive, HEK cytotox 79.4µM*, HEK293 viab -1.3%, NIH3T3 tox -21.2% and NPR1 antag -1.8%.
Screening O=C(NC1CCCC1)N1CCC(C(=O)N2CCC(N3Cc4ccccc4C3=O)CC2)CC1 returned SNCA expr inh 17.0%, HEK cytotox -24.1%, HEK293 viab 10.1% and NIH3T3 tox -29.1%.
`Cc1ccccc1C(=O)N1CCCC2(CN[S+](=O)([O-])c3cccnc3N2)C1` (stereo unspecified) gave HEK cytotox inconclusive and NIH3T3 tox -18.7%.
`Cc1nccn1CCCC(=O)N[C@@H]1CCOC[C@H]1OCC(=O)O` gave SNCA expr inh 5.1%, Luciferase inh inactive, HEK cytotox -8.4%, HEK293 viab -3.9%, NIH3T3 tox -14.1% and NPR1 antag -0.3%.
Screening Cc1ccc(C(=O)Nc2ccc3c(N4CCCCC4)ncnc3c2)cc1F returned SNCA expr inh inconclusive, Luciferase inh inactive, HEK cytotox inconclusive, HEK293 viab -23.9%, NIH3T3 tox inconclusive and NPR1 antag -29.2%.
